# Several values for one entry are separate records, joined by “and”; a condition that tells them apart may be missing. Identical values can stand only once. In all, about 16,000 compounds went through this assay and about 5,700 (36%) were called active. Roughly 24% stayed inconclusive and do not appear here. Calls follow the shape of the dose curve; as a rule, active = well fitted curve in the direction sought with a large enough effect; inconclusive = small, poorly fitted or top-dose-only effect, or effect the other way; inactive = no such curve, though single readings can be large or run the other way. The list shows a part of the results.
# Biological target: Cytochrome P450 1A2 (Homo sapiens) (UniProt P05177)
# Sequence (P05177 whole entry, looked up): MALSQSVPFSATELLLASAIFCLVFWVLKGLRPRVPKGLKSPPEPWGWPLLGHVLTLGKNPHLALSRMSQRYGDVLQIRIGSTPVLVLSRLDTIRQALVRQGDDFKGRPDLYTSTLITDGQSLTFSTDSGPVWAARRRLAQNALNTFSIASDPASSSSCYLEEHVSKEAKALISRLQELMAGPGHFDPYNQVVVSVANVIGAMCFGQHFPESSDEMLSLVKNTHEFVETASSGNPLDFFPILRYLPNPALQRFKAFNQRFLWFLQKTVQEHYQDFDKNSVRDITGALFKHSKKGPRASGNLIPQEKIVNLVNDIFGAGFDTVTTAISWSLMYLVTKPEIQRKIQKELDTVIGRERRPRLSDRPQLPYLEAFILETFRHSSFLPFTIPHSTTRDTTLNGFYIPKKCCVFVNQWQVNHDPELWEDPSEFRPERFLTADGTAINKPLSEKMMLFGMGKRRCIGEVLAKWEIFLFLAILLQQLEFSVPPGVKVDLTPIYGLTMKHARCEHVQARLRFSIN
# Assay: Cytochrome panel assay with activity outcomes
# Conditions: recombinant CYP, pro-luciferin dealkylation, luminescence, p450-cyp1a2; series mostly up to 57.1 µM; activity, negative = inhibition: at the top concentration
# % is scaled to controls: 0 for no effect and ±100 for the full control effect.
SMILES,AC50,"activity, negative = inhibition"
CSCC[C@@H]1NC(=O)C/C=C\[C@@H](C)COC(=O)[C@H](C)COC1=O,–,-2.99% [at 11.4 µM] (inactive)
C[C@@H](C(=O)O)[C@H]1C[C@]1(C)[C@H](NC(=O)OCc1ccccc1)c1ccccc1,–,-16% (inactive)
O=C(c1ccncc1)N1CCC2(CC1)CN(c1ccccc1)C2,–,-19.4% (inactive)
Cc1oncc1C(=O)Nc1ccc(C(F)(F)F)cc1,0.0631 µM (active),–
O=C(COc1ccccc1)Nc1cc(C(F)(F)F)ccc1N1CCCC1,2 µM (active),–
CO[C@@H](NC(N)=O)C(=O)O,–,-6.36% [at 2.29 µM] (inactive)
COCCn1c(=O)c(CCc2ccccc2)nc2cnc(OC)nc21,10 µM (active),–
Cc1ccc(C(=O)c2c[nH]c(C(=O)NCCCN3CCOCC3)c2)cc1,–,-13.6% (inactive)
CC(=O)OCc1c(C(F)(F)F)nn(C)c1Sc1ccccc1,15.8 µM (active),–
O=C(NC12CC3CC(CC(C3)C1)C2)C12CC3CC(C1)CC(n1cnc(Cl)n1)(C3)C2,–,-11.9% (inactive)
COC(=O)COc1ccc(/C=C2/SC(=O)N(CC(=O)N3CCCC3)C2=O)cc1Br,–,5.15% (inactive)
CC(C)CN1CCCC2(CCN(S(=O)(=O)c3ccccc3)CC2)C1,–,3.46% (inactive)
CC(=O)N(NC(=O)c1ccccc1Cl)C1CC(=O)N(c2ccc(C)cc2)C1=O (stereo not given),–,5.79% (inactive)
CC1(C)CC2(CC(c3cccs3)c3cc(Cl)c(O)cc3O2)NC(=S)N1 (stereo not given),–,-22.7% (inactive)
Cc1onc(-c2ccccc2)c1C(=O)NC(CC(=O)O)c1ccc(OC(C)C)cc1 (stereo not given),–,-19.1% (inactive)
Cc1ccc(-c2nnc(-c3ccc4ccccc4c3)o2)cc1,0.631 µM (active),–
CC(=O)C1=C(NC(=O)c2ccc(F)cc2)CC2C1C2(C)C (stereo not given),0.2 µM (active),–
C=C(C)C1CC=C(C)/C(=N/NC(=O)c2ccc(NC(=O)c3cccc(C)c3)cc2)C1 (stereo not given),–,-8.69% (inactive)
Cc1ccc(Cl)cc1N1CCN(S(=O)(=O)c2ccc3c(c2)OCCO3)CC1,–,-22.6% (inactive)
CS(=O)(=O)c1cnc2c(-c3ccc(F)cc3)cnn2c1N,3.55 µM (active),–
Cc1cc(C)c(S(=O)(=O)NNC(=O)C2CCN(Cc3ccccc3)CC2)c(C)c1,–,-1.29% (inactive)
Cc1c(OC(=O)c2ccc([N+](=O)[O-])cc2)c2c(c[n+]1C)COC(C)(C)OC2,17.8 µM (active),–
CC(C)(C)c1nnc(NC(=O)NS(=O)(=O)c2ccccc2)s1,–,-30% (inactive)
C/C(CCN1CCCc2nc(C)c(C)cc21)=N\OC[C@@H](C)[C@H](OCc1ccccc1)C(C)C,–,-3.05% [at 11.4 µM] (inactive)

SMILES,AC50,"activity, negative = inhibition"
CCOC(=O)c1c(-c2ccc(C)cc2)csc1NC(=O)C1CC=CCC1C(=O)O (stereo not given),12.6 µM (active),–
Cc1ccnc(N2C(=O)C3C4CC(C(Br)C4Br)C3C2=O)c1 (stereo not given),–,8.01% (inactive)
COc1ccc(NC(=O)C2CCN(C(=O)c3cccs3)CC2)c(OC)c1,–,-4.18% (inactive)
COC(=O)N1CCC2(CCN(Cc3cc(C(F)(F)F)cc(C(F)(F)F)c3)CC2)CC1,–,-19.2% (inactive)
O=C(CCCCCn1c(=O)[nH]c2ccsc2c1=O)NCc1ccc2c(c1)OCO2,14.1 µM (active),–
Cc1ccccc1C(=O)c1c[nH]c(C(=O)NCc2cccs2)c1,10 µM (active),–
COC(=O)C/C=C\[C@@H](C)[C@@H](/C=N\O[C@@H](C)c1cn([C@H](CO)Cc2ccccc2)nn1)NS(=O)(=O)c1ccc(C)cc1,–,-0.854% [at 11.4 µM] (inactive) and -7.61% [at 11.4 µM] (inactive)
N#CCCn1c(=O)c(-c2ccc(Cl)cc2)nc2cnc(N3CCOCC3)nc21,15.8 µM (active),–
Cn1c(=O)c2c(nc(Cl)n2Cc2ccc(Cl)c(Cl)c2)n(C)c1=O,12.6 µM (active),–
O=C(N/N=C/c1ccncc1)c1cc2c(ccc3ccccc32)o1,0.355 µM (active),–
Cc1cc(NC(=O)c2ccc(S(=O)(=O)Nc3ccccc3)cc2)no1,5.01 µM (active),–
COCCNc1ccnc(-c2cccc(NS(C)(=O)=O)c2)n1,2 µM (active),–
Cn1cnc([N+](=O)[O-])c1[Se]c1nc(N)nc2c1ncn2[C@@H]1O[C@@H](CO)[C@H](O)[C@@H]1O,–,-12.8% [at 2.29 µM] (inactive)
O=C(c1csnn1)N1CCC2(CCN(Cc3nccs3)CC2)CC1,–,-4.92% (inactive)
CCC(=O)N(Cc1ccco1)c1nc(-c2ccccc2)cs1,1.26 µM (active),–
O=C(c1ccco1)N1CCC2(CC1)CCN(c1cccc(-c3ccccc3)c1)CC2,15.8 µM (active),–
Cc1ccc2c(c1)N(CCC(=O)NCc1ccc3c(c1)OCO3)C(=O)CO2,15.8 µM (active),–
Cc1nnc(-c2cnn(-c3ccccc3)c2N)n1Cc1ccc(F)cc1,–,-27.2% (inactive)
COc1ccc(CNc2ncncc2-c2ccccc2OC)c(OC)c1,5.01 µM (active),–
Cc1nc(-c2c(C(F)(F)F)noc2-c2ccc(O)cc2O)cs1,12.6 µM (active),–
COc1cccc(-c2cncnc2NCc2cccnc2)c1,0.794 µM (active),–
O=c1c(-c2cccc(Cl)c2)nc2cncnc2n1-c1ccccc1,2 µM (active),–
Cc1ccccc1OCC(O)Cn1c(NCc2ccccc2)nc2c1c(=O)[nH]c(=O)n2C (stereo not given),–,-29.3% (inactive)
Cc1ccc(SCc2ccc(C(=O)Nc3cc([N+](=O)[O-])ccc3C)cc2)cc1,–,-14.8% (inactive)

SMILES,AC50,"activity, negative = inhibition"
CCCCOc1ccc(CN2CCC(O)CC2)cc1,–,10.8% (inactive)
COC(=O)C/C=C\[C@@H](C)[C@@H](/C=N\OC[C@@H](O)[C@H]1O[C@H]2OC(C)(C)O[C@H]2[C@@H]1O)OC,–,-15.6% [at 11.4 µM] (inactive)
CN1CCN(c2nc(-c3ccccc3)cc(C(F)(F)F)n2)CC1,1.12 µM (active),–
COc1ccccc1CNc1nc(-c2ccccc2CN(C)C)nc2ccccc12,0.794 µM (active),–
Clc1ccccc1CSc1nnc(-c2ccncc2)o1,0.794 µM (active),–
COc1ccc(C(=O)NNC(=O)Cc2ccc(-c3ccccc3)cc2)cc1OC,–,-20.2% (inactive)
CSc1nsc(SC)c1NC(=O)OCC1CCCO1 (stereo not given),20 µM (active),–
COCCNC(=O)c1sc2nc(-c3ccccc3)cn2c1C,2 µM (active),–
COc1cc(-c2ccc(=O)[nH]n2)ccc1OC(F)F,5.01 µM (active),–
CSc1nc(C)c(CCOC(=O)c2cccc(C)c2)c(=O)[nH]1,–,-10.3% (inactive)
O=C(O)CC[C@]1(C(=O)O)CCC(=O)c2ccccc21,–,-9.13% [at 11.4 µM] (inactive)
COc1ccccc1CN1CCCC2(CCN(C(=O)c3c(C)noc3C)CC2)C1,–,-1.37% (inactive)
O=S1(=O)N[C@H]2CC[C@@H]3NS(=O)(=O)N[C@H]4CC[C@H](N1)N4S(=O)(=O)N23,–,2.05% [at 11.4 µM] (inactive)
COc1ccccc1CN1CC2(CCN(S(=O)(=O)c3ccccc3)CC2)C1,–,18.1% (inactive)
C[C@@H](COc1ccc(/C=C\c2ccccc2)cc1)[N+](C)(C)C,–,-18.1% (inactive)
Cc1cc(C)cc(-n2nnnc2-c2cn(C)nc2C(F)(F)F)c1,–,-26.4% (inactive)
COc1cccc(-c2nccc(NCc3ccc(OC)cc3OC)n2)c1,1 µM (active),–
Cc1cccc(OCC(=O)N2CCC(N3CCCCCC3)CC2)c1,–,-6.34% (inactive)
COc1cccc(-c2ccc3ncnc(NCc4ccc(OC)cc4OC)c3c2)c1,2.51 µM (active),–
O=C(O)c1ccccc1N/N=C\c1ccnc2ccccc12,11.2 µM (active),–
O=C(COc1cccc2ccccc12)N1c2ccccc2CCc2ccccc21,6.31 µM (active),–
CC(=C\C(=O)O)/C(=C/c1ccccc1)C(=O)O,–,-20.1% (inactive)
Cc1cc(=O)[nH]c(-n2[nH]c(C)cc2=O)n1,–,-3.59% (inactive)
COCC(=O)N1CCC2(CCCN(Cc3ccccc3OC)C2)CC1,–,-2.98% (inactive)

SMILES,AC50,"activity, negative = inhibition"
S=C(NCc1ccco1)N1CCN(Cc2ccco2)CC1,–,-25.8% (inactive)
Cc1ccc(C(=O)N2C3C=CC(C3)C2(C(F)(F)F)C(F)(F)F)cc1 (stereo not given),–,-9.14% (inactive)
Cc1ccccc1C1C(C#N)=C2N=C(N)c3c(sc4c3CCCCC4)N2C2=C1C(=O)CC(C)(C)C2 (stereo not given),–,-4.46% (inactive)
COc1ccc(Nc2ncc(C(=O)N3CCN(Cc4ccccc4)CC3)c3ccccc23)cc1,–,-12.5% (inactive)
CO[C@@H]1COC(=O)C/C=C\[C@@H](C)COC(=O)[C@H](Cc2ccccc2)NC(=O)C/C=C\[C@H]1C,–,5.59% [at 11.4 µM] (inactive)
CN(C)c1ncc2nc(CCc3ccccc3)c(=O)n(CCC#N)c2n1,2 µM (active),–
COc1ccccc1CCn1c(=O)c(-c2cccc(F)c2)nc2cncnc21,1.58 µM (active),–
O=C(Nc1cccc([N+](=O)[O-])c1)c1ccc(CSc2ccccc2)cc1,–,-21.6% (inactive)
Cc1ccc(-n2cnc(=O)c3cccnc32)cc1,–,-11.7% (inactive)
CCOCCCN1C(=O)CN(C2CCCCC2)C(=O)C1c1ccc(OCC)c(OC)c1 (stereo not given),–,1.09% (inactive)
CCCCCC1=C2CNC(CCC)(C(=O)OC)C=C2C(C)C1=O (stereo not given),31.6 µM (active),–
O=C1Cc2c([nH]c3ccc(Br)cc23)-c2ccccc2N1,0.158 µM (active),–
COc1ccc(C(=O)Oc2cc(/C=N/NS(=O)(=O)c3ccc(C)cc3)ccc2OC)cc1,–,-22.7% (inactive)
FC(F)(F)c1ccc(/C=N/N2CCN(Cc3cccc4ccccc34)CC2)cc1,–,-19.8% (inactive)
O=C(O)CCc1nc(-c2ccccc2-n2cccc2)no1,–,-17.3% [at 2.29 µM] (inactive)
NC(=O)C1CCN(C(=O)OCc2ccccc2)CC1,–,-5.7% (inactive)
Cc1ccc(CS(=O)(=O)CCC(=O)NCCCN2CCCC2=O)cc1,–,-15.9% (inactive)
COC(=O)C(C)(C(=O)OC)c1ccc([N+](=O)[O-])cn1,–,-26.4% (inactive)
COCC(=O)N1CCC2(CCCN(c3cccc(-c4ccccc4)c3)C2)CC1,15.8 µM (active),–
Brc1ccc(/C=C/C=N/Nc2nc3ccccc3s2)cc1,2.24 µM (active),–
COc1ccc2c(c1)CCc1sc(NC(=O)c3ccc(C)cc3)nc1-2,4.47 µM (active),–
COc1ccc(Nc2ncc3nc(-c4cccs4)c(=O)n(Cc4cccc(OC)c4)c3n2)cc1,–,-8.5% (inactive)
Cc1ccc(C(=O)CNc2nc3c(c(=O)[nH]c(=O)n3C)n2Cc2ccccc2)cc1,–,-22.2% (inactive)

# — PubChem BioAssay AID1851 (National Center for Advancing Translational Sciences (NCATS), 2009)
